In the library only some 19% were active in any assay of this set; here they are far more common.
TDP1 cell CPT: growth inhibition of DT40 Tdp1-/-;hTDP1 cells with camptothecin (screen for TDP1 inhibitors); Potency, µM (highest dose often 46.2 µM), most hits filed as inhibitors; actives 12% (n = 420,000); chicken DT40 Tdp1-/-;hTDP1 cells + 20 nM CPT, ATP luminescence, 48 h; AID 686979; also: nearly all actives have a fitted effect of over 55% in size
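Chicken DT40 Tdp1-/- cells complemented with human TDP1, 400 cells/well, exposed to compounds plus 20 nM camptothecin for at least 48 h at 37 C; viability read as ATP content by CellTiter-Glo luminescence.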
VP16 counter: inhibits Gal4-VP16 luciferase reporter, ROR gamma counter-screen. Potency, µM (series often up to 53.6 µM), usual class: inhibitors. AID 2546. Drosophila S2 Gal4-VP16 UAS-luciferase, luminescence, 20 h. actives 3.5% (n = 310,000);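 also: Gal4-VP16 expression switched on by copper sulfate through the metallothionein promoter; nearly all actives have a fitted effect of over 50% in size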
RORg inh: ROR gamma (mouse) transcription inhibition; Potency, µM (top dose mostly 53.6 µM), usual class: inhibitors; actives 5.4% (n = 310,000); Drosophila S2 Gal4-RORgamma UAS-luciferase reporter, 20 h; P51450; also: nearly all actives have a fitted effect of over 60% in size
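In this cell-based reporter format, copper sulfate (700 uM final) drives Gal4–ROR gamma fusion expression from a metallothionein promoter in Drosophila Schneider cells; compounds preincubated 1 hr, reporter read after 20 hr at ambient temperature.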
TDP1 cell noCPT: qHTS for Inhibitors of human tyrosyl-DNA phosphodiesterase 1 (TDP1): qHTS in cells in absence of CPT. AID 686978, 2013. DT40 Tdp1-/- hTDP1 cells, no CPT, ATP luminescence, 48 h. actives 15% (n = 420,000). Potency, µM (doses to about 46.2 µM), usual class: inhibitors; also: nearly all actives have a fitted effect of over 55% in size
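Growth of hTDP1-complemented DT40 Tdp1-knockout cells is measured by ATP luminescence after at least 48 hr compound exposure at 37 °C, with DMSO substituting for the 20 nM CPT used in the parallel screen.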
TDP1 inh: blocks human tyrosyl-DNA phosphodiesterase 1 | Q9NUW8 | recombinant TDP1, AlphaScreen DNA substrate cleavage | Potency, µM (top dose mostly 130 µM), usual class: inhibitors | actives 0.28% (n = 350,000); also: nearly all actives have a fitted effect of over 40% in size
Target sequence (Q9NUW8 whole entry, looked up): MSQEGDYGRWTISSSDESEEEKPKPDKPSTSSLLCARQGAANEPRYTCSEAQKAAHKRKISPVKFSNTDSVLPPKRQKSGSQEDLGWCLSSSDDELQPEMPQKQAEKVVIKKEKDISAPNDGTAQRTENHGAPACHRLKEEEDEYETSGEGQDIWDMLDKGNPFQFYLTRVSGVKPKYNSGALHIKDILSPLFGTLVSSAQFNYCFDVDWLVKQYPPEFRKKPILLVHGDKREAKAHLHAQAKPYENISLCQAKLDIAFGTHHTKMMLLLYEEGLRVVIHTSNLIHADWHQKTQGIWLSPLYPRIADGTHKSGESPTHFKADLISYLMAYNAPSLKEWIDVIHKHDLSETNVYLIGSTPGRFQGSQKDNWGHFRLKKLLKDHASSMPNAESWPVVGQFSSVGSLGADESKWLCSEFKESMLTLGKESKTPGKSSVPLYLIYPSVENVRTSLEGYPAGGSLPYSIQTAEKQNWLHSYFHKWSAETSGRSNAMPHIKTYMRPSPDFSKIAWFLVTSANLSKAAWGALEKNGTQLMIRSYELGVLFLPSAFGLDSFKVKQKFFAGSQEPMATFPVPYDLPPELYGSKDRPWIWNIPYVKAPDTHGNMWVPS
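Compounds were preincubated with Tdp1 (1 nM final) for 15 min at room temperature before substrate (15 nM final) started a 5 min reaction; beads (10 ug/ml final) were then added for 10 min before AlphaScreen detection.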
Hits are given with their value; - = inactive; ? = inconclusive; . = not tested or not shown; [ ] = remark or other dose. Calls follow the shape of the dose curve; as a rule, active = well fitted curve in the direction sought with a large enough effect; inconclusive = small, poorly fitted or top-dose-only effect, or another doubt; inactive = no such curve, though single readings can be large; an effect the other way counts as inactive or inconclusive.

SMILES | TDP1 cell CPT | VP16 counter | RORg inh | TDP1 cell noCPT | TDP1 inh
COc1cc(C2c3[nH]c4ccccc4c3C[C@H]3C(=O)N(CCO)CC(=O)N23)cc(OC)c1OC (some centres undefined) | ? | - | - | 21µM | .
O=C(Nc1ccc2oc(-c3cccnc3)nc2c1)c1cccnc1 | - | - | - | ? | -
Cc1ccccc1NC(=O)C(=Cc1ccc(C(=O)O)cc1)C(=O)Nc1ccccc1C | 9.2µM | ? | 7.94µM | 8.2µM | -
CCOC(=O)Cn1cc(/C=N/NC(=O)CC#N)c2ccccc21 | - | - | - | - | -
N#CCCn1cc(C(=O)O)c(-c2cccs2)n1 | - | - | - | - | -
Cc1cccc(NCCC#N)c1 | - | - | - | - | -
C=CCOc1ccc(C=Nc2cccc(Cl)c2)c(O)c1 | - | - | ? | - | -
O=C(NCS(=O)(=O)c1ccccc1)c1ccccc1 | - | - | - | - | -
Cc1ccc(S(=O)(=O)Cc2ccc(C(=O)NCCCN3CCN(C)CC3)o2)cc1 | - | - | - | - | -
CCOc1cccc(N(C(=O)CCC(=O)Nc2cc(C)on2)C(C(=O)NC(C)(C)C)c2ccc(OC)cc2)c1 (centres undefined) | 29µM | - | - | ? | .
COc1ccc(C2CC(c3ccccc3Cl)Nc3ncnn32)cc1OC (centres undefined) | - | - | - | ? | -
CC(C)c1ccc(C2Sc3ccccc3NC3=C2C(=O)c2ccccc23)cc1 (centres undefined) | 16µM | . | . | 16µM | .
O=C(Nc1cccnc1)c1ccc(Br)s1 | ? | - | ? | ? | -
COc1ccc(Cl)cc1C(=O)Nc1ccc(OCC(=O)N2CCOCC2)cc1 | - | - | - | - | -
CC(CNC(=O)c1cc2cc(S(=O)(=O)N3CCCCC3)ccc2n1C)c1ccccc1 (centres undefined) | 3.3µM | . | . | 12µM | -
COc1ccccc1NC(C)=O | - | - | - | - | -
FC(F)(F)c1cccc(-c2noc(CN3CCOCC3)n2)c1 | - | - | - | - | -
CN1C(=O)NC(NC(=O)C2CCCCC2)(C(F)(F)F)C1=O (centres undefined) | - | - | - | - | -
O=C(N/N=C\c1cc(Cl)ccc1O)c1ccc(S(=O)(=O)N2CCCCC2)cc1 | 0.651µM | 3.55µM | 5.01µM | 0.731µM | -
COc1ccc(NC(=O)C(=O)NCCC2CCCCN2S(=O)(=O)c2ccc(F)cc2)cc1 (centres undefined) | 21µM | . | . | 10µM | .
CCOC(=O)c1c(NC(=O)c2cc(OCC)c(OCC)c(OCC)c2)sc2c1CCCCC2 | ? | . | . | 23.1µM | -[12.3 µM]
CCOC(=O)[C@@H]1[C@H]2COc3cc(OC)ccc3[C@@H]2N2C(=O)N(c3ccc(C(F)(F)F)cc3)C(=O)[C@@]12C | ? | - | ? | 13µM | .
CC(=O)c1ccc(N2CCN(C(=O)CCCn3c(=S)[nH]c4cc5c(cc4c3=O)OCO5)CC2)cc1 | - | ? | 11.2µM | - | -
CCCC1=C(C(=O)OCC)C(c2cc(Cl)cc(OC)c2OCC(=O)OCC)NC(=O)N1 (centres undefined) | ? | - | - | 23µM | -
O=C(NC(=S)NC1CCCCC1)c1ccc(F)cc1 | - | 4.5µM | 3.2µM | - | -
SMILES | TDP1 cell CPT | VP16 counter | RORg inh | TDP1 cell noCPT | TDP1 inh
CCNC(=O)C1(C)CCCN(C(=O)c2oc3ccccc3c2C)C1 (centres undefined) | - | . | . | - | .
CC(NC(=O)c1ccc(OC2CCN(Cc3ccccn3)CC2)cc1)c1ccccc1 (centres undefined) | ? | - | - | 18µM | -
CCCC(=O)N1CCN(c2ccc(NC(=O)c3cccs3)cc2Cl)CC1 | - | - | - | - | -
O=S(=O)(Nc1ccc(O)c2ccccc12)c1ccc(F)cc1 | 12µM | . | . | 9.2µM | .
Cc1ccc(C)c(NC(=S)N=Nc2c(O)n(C)c3ccc(S(=O)(=O)N4CCOCC4)cc23)c1 | 4.11µM | 1.12µM | 0.631µM | 2.91µM | -
Cc1ccc(-n2ncc3c(=O)n(CC(=O)NCc4ccco4)cnc32)cc1 | ? | - | - | 23.1µM | -
CN1CCN(CCC(=O)N2c3ccccc3Sc3ccc(C(F)(F)F)cc32)CC1 | ? | - | - | ? | -
O=C(c1nc2nc(-c3cccs3)cc(C(F)(F)F)n2n1)N1CCN(Cc2ccccc2)CC1 | ? | - | - | ? | -
Cc1ccc(NC(=O)CN2C(=O)NC3(CCCCC3C)C2=O)cc1S(=O)(=O)N1CCOCC1 (centres undefined) | ? | . | . | 23.1µM | .
CC(=O)c1ccc(NC(=O)CSc2cn(CC(=O)N(C(C)C)C(C)C)c3ccccc23)cc1 | ? | . | . | 15µM | -
CN(C)c1nc(=NCc2cccs2)ss1 | 0.026µM | . | . | 0.029µM | .
Cc1cccc(N2CCN(C(=O)c3cc4ccc5cccnc5c4[nH]3)CC2)c1C | 23µM | . | . | ? | -
Cc1cccc(N2CCN(C(=O)c3noc4c3COc3ccc(C)cc3-4)CC2C)c1 (centres undefined) | ? | - | - | 23µM | -
COc1ccc(NC(=O)c2oc3ccc(S(=O)(=O)N4CCCCC4)cc3c2C)cc1 | ? | . | . | ? | -
CCOCN(C(=O)Cn1c(CO)nc2ccccc21)c1c(C)cccc1CC | - | - | - | ? | -
CCCN(CC(=O)Nc1ccc(Cl)cc1Cl)C(=O)/C=C/c1cccc([N+](=O)[O-])c1 | ? | - | - | 29µM | -
Cc1nnsc1C(=O)N/N=C/c1ccc2ccccc2c1O | 1.03µM | 2.82µM | 4.47µM | 0.82µM | -
Cc1cc(C)c2sc(NC(=O)CN3C(=O)CCC3=O)nc2c1 | - | - | - | - | .
CC(C)c1ccc(-c2csc3ncnc(N4CCN(C)CC4)c23)cc1 | 16.4µM | - | - | 11.6µM | .
Cn1c(=O)c2c(nc(Br)n2CCc2ccccc2)n(C)c1=O | ? | - | - | ? | -
Cc1onc(-c2ccccc2Cl)c1C(=O)NNC(=O)C1CCN(Cc2ccccc2)CC1 | - | - | - | - | -
c1cncc(-c2nnc(-c3cccnc3)nn2)c1 | 2.9µM | ? | -[10 µM] | 5.2µM | -
Cc1ccc(NC(=O)CCc2nc3ccccc3[nH]2)cc1C | - | - | - | - | .
Cc1c(Cl)cccc1N1CC(c2nc3ccccc3n2Cc2ccccc2F)CC1=O (centres undefined) | ? | . | . | ? | -
O=C(CSc1nnc(C23CC4CC(CC(C4)C2)C3)o1)Nc1ccc(N2CCOCC2)c(Cl)c1 | ? | - | - | 18µM | -

Bioassay records as filed in PubChem BioAssay.
